Experimental data taken from PubChem BioAssay.

Legend:
[1] = target: Tumor necrosis factor receptor superfamily member 10B (Homo sapiens) (UniProt O14763); assay: caspase-8 TRAIL sensitization, hit retest, confirmation, cell-based, NB7+caspase-8, with/without TRAIL, luminescence panel (AID 651596); details: NB7 neuroblastoma + caspase-8, TRAIL sensitization, luminescence viability, with TRAIL, mean of runs, at 10 µM, stronger effect = higher value
[2] = as above; details: NB7 neuroblastoma + caspase-8, without TRAIL, luminescence viability, without TRAIL, mean of runs, at 10 µM

Sequence of Tumor necrosis factor receptor superfamily member 10B (Homo sapiens) (O14763 whole entry, looked up): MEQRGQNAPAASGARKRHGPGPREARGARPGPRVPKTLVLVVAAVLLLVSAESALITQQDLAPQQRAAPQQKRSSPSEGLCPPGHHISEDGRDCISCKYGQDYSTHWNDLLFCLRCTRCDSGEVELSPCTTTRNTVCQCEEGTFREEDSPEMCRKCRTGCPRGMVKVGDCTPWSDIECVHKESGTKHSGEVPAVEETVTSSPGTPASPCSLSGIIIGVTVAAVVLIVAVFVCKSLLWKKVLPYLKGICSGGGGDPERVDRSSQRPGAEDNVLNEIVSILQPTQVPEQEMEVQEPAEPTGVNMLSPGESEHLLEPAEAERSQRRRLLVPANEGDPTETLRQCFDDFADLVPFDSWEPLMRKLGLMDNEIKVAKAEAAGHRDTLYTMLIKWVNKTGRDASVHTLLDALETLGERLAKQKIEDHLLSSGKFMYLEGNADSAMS

| SMILES | activity [1] | activity [2] |
| --- | --- | --- |
| O=C(CSc1nnc(NC(=O)c2ccccc2)s1)NCC1CCCO1 (configuration not stated) | 60.9% | 63.2% |
| Nc1ccccc1C(=O)NN=Cc1cccnc1 | 63.5% | 58.7% |
| Cc1ccc2nc(NC(=O)c3ccccc3F)sc2c1 | 67.5% | 64% |
| C#CC(=O)N(c1ccc(OC)c(OC)c1)C(C(=O)NC1CCCC1)c1cccs1 (configuration not stated) | 99.3% | 99.5% |
| O=C(Nc1ccc(N2CCN(C(=O)c3ccccc3)CC2)cc1)c1ccc([N+](=O)[O-])o1 | 89% | 99.3% |
| Nc1nc(Nc2ccc(Cl)cc2)nc2ccccc12 | 84.4% | 83.5% |
| Cc1cc(C(=O)Nc2sc3c(c2C#N)CCCC3)no1 | 53% | 52.5% |
| CCC(=O)Nc1ccc2oc(-c3cccc(C)c3)nc2c1 | 57.2% | 55.7% |
| COc1cc(/C=C2\Oc3ccc(C#Cc4ccc(O)cc4)cc3C2=O)cc(OC)c1 | 80.5% | 83.2% |
| CCOc1ccc(C(C)=O)cc1COC(=O)c1cnc(Cl)c(Cl)c1 | 97.6% | 79.1% |
| O=C(Nc1ccccn1)c1sc2cccc(F)c2c1Cl | 82.7% | 76.6% |
| COc1ccccc1N1CCN(Cc2ccc(O)c3ncccc23)CC1 | 30.2% | 76% |
| CC(=O)n1cc(N(C(=O)CCl)c2ccc(Cl)cc2)c2ccccc21 | 98.5% | 98.9% |
| Cc1ccc(C(=O)N/N=C\c2ccccc2[N+](=O)[O-])cn1 | 47.5% | 43.6% |
| Cc1cnc(NC(=O)COc2ccccc2Cl)s1 | 83% | 82.7% |
| CCC(=O)c1ccc(OCC(=O)OCC(=O)N2CCCc3ccccc32)cc1 | -9.15% | -14.8% |
| CC(C)c1ccc(/C=C/c2ccc(=O)n(C)n2)cc1 | 68.1% | 66.6% |
| FC(F)(F)c1nnc(-c2ccccc2)nc1Sc1ccc(Cl)cc1 | 42.7% | 46.2% |
| O=C(COc1ccc(Cl)cc1Cl)Nc1ccccc1F | 54.9% | 40.5% |
| COc1cccc(/C=C2\Oc3ccc(O)cc3C2=O)c1O | 66.8% | 56.4% |
| C(=N\Nc1nc2ccccc2[nH]1)/c1ccc2ncccc2c1 | 81% | 85.6% |
| O=C(CCl)N(CCCNC(=O)C(F)(F)F)c1ccc([N+](=O)[O-])cc1 | 98.5% | 98.3% |
| COc1ccc(N(C(=O)CCl)C(C(=O)NCCc2ccccc2)c2cccs2)cc1Cl (configuration not stated) | 98.3% | 99.1% |
| COc1ccc(C[C@H](N)C(=O)N[C@H]2[C@@H](O)[C@H](n3cnc4c(N(C)C)ncnc43)O[C@@H]2CO)cc1 | 98.4% | 99.2% |
| COc1ccc(C=C2C=C(C(C)(C)C)C(=O)C(C(C)(C)C)=C2)cc1OC | 93.4% | 98.8% |
| O=c1oc2c(O)cccc2cc1-c1nc2ccccc2[nH]1 | 72% | 68.8% |
